This is a sample that favours compounds with a hit; in the whole collection about 1.3% have one here.
LYPLA2 counter – counter-screen for PME1 inhibitors: inhibitors of human LYPLA2; recombinant LYPLA2, FP-Rh probe fluorescence polarization; inhibition, % at 5.9 µM; 320,000 tested, 0.38% active;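 active = inhibition above the screen-wide mean plus 3 SD, limit set per campaign, cut at about 26% in these data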;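 also: 0% = LYPLA2 with DMSO and 100% = wells lacking LYPLA2 enzyme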
LYPLA1 counter – counter-screen for PME1 inhibitors: inhibitors of human LYPLA1 | O75608 | recombinant LYPLA1, FP-Rh probe fluorescence polarization | inhibition, % at 5.9 µM | 320,000 tested, 0.16% active;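 active = inhibition above the mean of all tested compounds plus 3 SD, set per campaign, cut at about 14% in these data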;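 also: inhibitors block serine hydrolase probe labeling of LYPLA1 so polarization falls; 0% = enzyme with DMSO and 100% = wells lacking LYPLA1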
PREPL inh – human PREPL enzyme inhibition. recombinant PREPL, fluorescence polarization activity-based probe. AID 2751. 320,000 tested, 0.68% active. inhibition, % at 5.96 µM. Q4J6C6; in the data active = inhibition above about 43%;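 also: 0% = enzyme with DMSO and 100% = wells lacking enzyme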
Target sequence (Q4J6C6 whole entry, looked up): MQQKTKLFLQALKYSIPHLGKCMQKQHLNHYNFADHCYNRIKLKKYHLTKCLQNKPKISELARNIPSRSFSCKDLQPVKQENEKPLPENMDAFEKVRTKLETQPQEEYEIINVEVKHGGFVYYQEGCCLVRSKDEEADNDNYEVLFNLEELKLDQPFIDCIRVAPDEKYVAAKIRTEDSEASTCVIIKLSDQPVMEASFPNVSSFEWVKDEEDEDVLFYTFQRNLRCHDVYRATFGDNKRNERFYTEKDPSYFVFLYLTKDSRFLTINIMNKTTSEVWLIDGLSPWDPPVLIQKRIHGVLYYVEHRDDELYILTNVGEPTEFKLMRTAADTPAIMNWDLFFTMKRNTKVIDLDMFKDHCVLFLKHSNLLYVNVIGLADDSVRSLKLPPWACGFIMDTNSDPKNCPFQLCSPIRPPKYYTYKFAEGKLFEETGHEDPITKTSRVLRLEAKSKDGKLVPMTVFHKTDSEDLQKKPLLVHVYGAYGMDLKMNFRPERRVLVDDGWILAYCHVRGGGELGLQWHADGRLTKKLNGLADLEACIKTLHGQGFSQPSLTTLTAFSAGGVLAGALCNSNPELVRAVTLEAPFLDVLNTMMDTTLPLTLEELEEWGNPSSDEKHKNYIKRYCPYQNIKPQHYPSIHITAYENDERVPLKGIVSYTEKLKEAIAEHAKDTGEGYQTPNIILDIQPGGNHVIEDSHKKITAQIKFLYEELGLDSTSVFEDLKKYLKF
PME-1 primary – blocks human protein phosphatase methylesterase 1; recombinant PME-1, FP-Rh probe fluorescence polarization; 320,000 tested, 0.53% active; Q9Y570; inhibition, % at 5.9 µM;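 active = inhibition above the campaign mean of all compounds plus 3 SD, cut at about 26% in these data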;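 also: competitive labeling of PME-1 active site by serine hydrolase directed probe; 0% = PME-1 with DMSO and 100% = wells lacking PME-1 enzyme; inhibitors block probe labeling so polarization falls and inhibition rises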
Fam108B counter – counter-screen for RBBP9 inhibitors: inhibitors of mouse Fam108B | recombinant Fam108B, FP-Rh probe fluorescence polarization | inhibition, % at 9.51 µM | 300,000 tested, 0.33% active;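 active = inhibition above the screen mean inhibition plus 3 SD, computed separately per campaign, cut at about 18% in these data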;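 also: inhibitors lower polarization as less probe binds the enzyme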
LYPLA2 confirm – counter-screen for PME1 inhibitors: confirmation of human LYPLA2 inhibitors | shares compounds with LYPLA2 counter | recombinant LYPLA2, FP-Rh probe fluorescence polarization | inhibition, % at 5.9 µM | 1,100 tested, 72% active | AID 2232;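 active = mean inhibition across replicates above the hit cutoff set in the primary screen, cut at about 26% in these data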;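 also: blocked labeling of the enzyme by serine hydrolase FP-Rh probe lowers polarization; 0% = enzyme with DMSO and 100% = wells lacking LYPLA2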
LYPLA2 gel ABPP – LYPLA2 (human) inhibition, late stage results | 150 tested, 30% active | AID 652029 | inhibition, % at 20 µM | rhLYPLA2 in mouse brain proteome, gel ABPP FP-Rh | shares compounds with LYPLA2 counter;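 active = inhibition of LYPLA2 enzyme probe labeling above about 50%, limit read from the data; inactive = inhibition below that limit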;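 also: loss of FP-Rh probe labeling of the LYPLA2 gel band measured as band density; 0% = DMSO only control band and 100% = blank gel background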
The depositor's hits bear a star; . = no result given.

SMILES	LYPLA2 counter	LYPLA1 counter	PREPL inh	PME-1 primary	Fam108B counter	LYPLA2 confirm	others
CCN(CC)S(=O)(=O)c1cccc(-c2nnc(SCC(=O)c3cc(C)n(C)c3C)o2)c1	-4	0	1	4	1	.
CC(C)(C)c1ccc(C(=O)N2CCC(C(=O)NCc3ccncc3)CC2)cc1	34*	-1	8	6	2	41*
Cc1cc(Cl)ccc1OCC(=O)Nc1ccncc1	4	2	1	-17	4	.
C[C@@H]1COC(=O)[C@@H](Cc2ccc(F)cc2)CC/C=C\C[C@@H](CC(=O)NCCO)C(=O)N1	.	.	17	.	.	.
COc1ccc(N2CCN(C(=O)CCCN3C(=O)c4cccc5cccc(c45)C3=O)CC2)cc1	73*	10	-24	3	1	63*	LYPLA2 gel ABPP=32
CC(=O)NCCc1ccc(C(=O)Cn2cnc3ccccc3c2=O)cc1	29*	2	-1	-3	-3	39*
CCOC(=O)C1(CCOc2ccccc2)CCN(Cc2ccc3nonc3c2)CC1	31*	4	-11	-2	-1	28*
O=C1CCCC(=O)N1c1ccc(N2CCN(c3ccccc3)CC2)c([N+](=O)[O-])c1	6	1	16	3	2	.
N#Cc1cnn2c3c(cnc12)C(=O)N1CCc2ccccc2C1C3 (stereo not drawn)	42*	10	3	0	0	44*
CCO[C@@H]1OC(C(=O)N2CCOCC2)=C[C@H](c2coc3ccccc3c2=O)[C@H]1CCCO	-7	2	6	1	-2	.
O=C(C[n+]1cccc(NC(=O)c2ccccc2)c1)c1ccc(NC(=O)c2ccccc2)cc1	27*	0	11	3	-6	19
C/C(=N/OC(=O)C1CC1)c1cc(-c2ccc(Cl)cc2)no1	37*	5	10	-1	5	22
O=C(Cn1cc([N+](=O)[O-])cn1)Nc1ccc(Cn2cc(Br)cn2)cc1	56*	4	28	-7	5	57*	LYPLA2 gel ABPP=20
C=CC[n+]1c(-c2ccc(Cl)cc2Cl)csc1Nc1c(C)n(C)n(-c2ccccc2)c1=O	0	2	35	2	5	.
COc1ccc(N2CCN(C(=O)CSc3nc4[nH]ncc4c(=O)n3-c3ccc(Br)cc3)CC2)cc1	47*	12	28	-1	4	42*
Cc1nc(NC(=O)c2ccccc2)sc1-c1csc(Nc2cccc(F)c2)n1	-26	-19	6	5	10	.
Cc1cccc(CNc2ccc(S(=O)(=O)N3CCCCC3)cc2)c1	-8	-3	29	-2	.	.
O=C(Cn1cc(C(F)(F)F)ccc1=O)NCCc1ccc(Cl)cc1Cl	-3	1	4	3	0	.
Cc1ccc(C(=O)N2CCCC(N3CCN(c4cccc(C(F)(F)F)c4)CC3)C2)s1 (stereo not drawn)	42*	10	3	3	-2	39*
Cc1ccccc1SCC(=O)N1CCN(c2ccc(C(F)(F)F)cn2)CC1	28*	-3	-27	1	-7	36*
COc1ccc2cc(C(=O)C3CCCN(C(=O)c4cncs4)C3)ccc2c1 (stereo not drawn)	5	0	24	-6	0	.
O=C(NN=C1C2CC3CC(C2)CC1C3)c1ccncc1	-1	-1	3	-4	4	.
O=C(CN1C(=O)S/C(=C\c2ccc(O)cc2)C1=O)c1ccccc1	35*	-7	7	17	-1	33*
O=C(NCC1CCN(c2ccc(S(=O)(=O)N3CCOCC3)cc2)CC1)c1ccc(Cl)cc1	81*	1	35	1	3	76*	LYPLA2 gel ABPP=59*
CCOc1ccc(/C(O)=C2/C(=O)C(=O)N(CC3CCCO3)C2c2cccs2)cc1 (stereo not drawn)	2	-2	2	0	1	.
SMILES	LYPLA2 counter	LYPLA1 counter	PREPL inh	PME-1 primary	Fam108B counter	LYPLA2 confirm	others
O=C(Nc1cccnc1)NC1CCCCC1	2	0	3	2	0	.
COc1cc2cc(CCOC(=O)c3ccco3)oc(=O)c2cc1OC	-2	-1	-2	7	.	.
O=C(NCc1ccc2c(c1)OCO2)C1CCC(CNS(=O)(=O)c2cccc3nsnc23)CC1 (stereo not drawn)	34*	0	15	6	1	38*
O=C(COc1ccccc1)Nc1cc(S(=O)(=O)N2CCOCC2)ccc1N1CCCC1	-12	-5	6	-3	.	.
Cc1ncc([N+](=O)[O-])n1CC(=O)Nc1cccc(C(F)(F)F)c1	51*	0	11	-1	-4	41*
COc1ccc(CNS(=O)(=O)c2c(C(=O)N3CCCCC3)c(C)n(C)c2C)cc1	-2	0	-1	-4	3	.
O=C(CN1CCN(C(=O)c2cccc(S(=O)(=O)N3CCCC3)c2)CC1)Nc1ccccc1Cl	4	-2	35	11	.	.
O=C1CC(N2CCN(c3cccc(C(F)(F)F)c3)CC2)C(=O)N1c1ccc(F)cc1 (stereo not drawn)	55*	2	16	-8	-3	49*
CNC(=O)Nc1cc(NC(=O)NC)cc(C(F)(F)F)c1	-3	1	-4	0	3	.
O=C(NC(=S)Nc1ccc(N2CCOCC2)cc1)c1ccc(Cl)cc1	6	-1	9	8	-1	.
Cc1noc(C)c1S(=O)(=O)N1CCC(C(=O)N2CCC(N3CCCCC3)CC2)CC1	1	-2	5	3	-4	.
CCOC(=O)C(Cc1ccccc1)c1ccnc2ncnn12 (stereo not drawn)	35*	4	5	9	-4	10
Cc1cc(C)n(-c2c(F)c(F)c(CN3CCOCC3)c(F)c2F)n1	3	-6	-2	3	-2	.
COc1cccc(C(=O)NC(=S)N2CCN(c3ccc(C(F)(F)F)cc3[N+](=O)[O-])CC2)c1	65*	3	-3	5	-2	52*	LYPLA2 gel ABPP=13
COc1cc(/C=N/NC(=O)/C(=C\c2ccc([N+](=O)[O-])cc2)NC(=O)c2ccccc2)cc(OC)c1O	39*	-2	20	5	3	42*
Cc1ccc(CNC(=O)c2ccc(Br)o2)cc1	7	0	-15	-1	2	.
CN(C)c1ccc(S(=O)(=O)NCC(=O)NCCC2=CCCCC2)cc1[N+](=O)[O-]	4	3	4	7	.	.
Cc1nc(N2CCN(c3ccc(Cl)cc3)CC2)[nH]c(=O)c1C	1	-2	10	-4	-2	.
COC(=O)c1[nH]c2cccc(OC)c2c1NC(=O)CN1CCN(c2cccc(OC)c2)C(C)C1 (stereo not drawn)	7	4	11	5	3	.
